Read-out in assay [1]: Vascular cell adhesion molecule 1 (VCAM1), VCAM1 (gene 7412)
The experiment in a line: BSK_BF4T_VCAM1: BioMAP Diversity Plus: BF4T Assay for Vascular cell adhesion molecule 1 (VCAM1) Biomarker Activity (AID 2284249). The note with it: primary human bronchial epithelial cells with fibroblasts. A digest of the protocol: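 Human bronchial epithelial cell and dermal fibroblast co-culture exposed 24 h. VCAM-1 measured by ELISA; parallel SRB total-protein staining for cytotoxicity. Fitted in positive direction relative to DMSO.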

Read-out in assay [2]: Collagen I, COL1A1 (gene 1277)
In words: BSK_hDFCGF_CollagenI: BioMAP Diversity Plus: hDFCGF Assay for Collagen I Biomarker Activity (AID 2284250). The note with it: primary human foreskin fibroblasts. Put shortly:
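Human skin primary fibroblasts dosed with test chemical, harvested at 24 h, Collagen I quantified by ELISA; parallel SRB staining (0.1% SRB after 10% TCA fixation, 560 nm) tracked cytotoxicity.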

Read-out in assay [3]: Interferon-inducible T-cell alpha chemoattractant (ITAC), CXCL11 (gene 6373)
In words: BSK_hDFCGF_ITAC: BioMAP Diversity Plus: hDFCGF Assay for Interferon-inducible T-cell alpha chemoattractant (ITAC) Biomarker Activity (AID 2284251). Particulars: primary human foreskin fibroblasts. A digest of the protocol:
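Fibroblasts (human foreskin, primary) are treated with chemical, cultured 24 h, then assayed for I-TAC by ELISA. Overt toxicity is checked in parallel cultures by sulforhodamine B staining of total protein at the same time point.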

Read-out in assay [4]: Plasminogen activator inhibitor-1 (PAI1), SERPINE1 (gene 5054)
In words: BSK_KF3CT_PAI1: BioMAP Diversity Plus: KF3CT Assay for Plasminogen activator inhibitor-1 (PAI1) Biomarker Activity (AID 2284252). The note with it: primary human keratinocytes with fibroblasts. Put shortly: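 ELISA read-out of PAI-1 taken 24 h after chemical treatment of a human skin primary co-culture of keratinocytes and foreskin fibroblasts. Increases over DMSO-treated wells defined activity.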

Read-out in assay [5]: Monocyte Chemoattractant Protein-1 (MCP1), CCL2 (gene 6347)
In words: BSK_IMphg_MCP1: BioMAP Diversity Plus: IMphg Assay for Monocyte Chemoattractant Protein-1 (MCP1) Biomarker Activity (AID 2284253). The note with it: primary human endothelial cells with macrophages. A digest of the protocol: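 Human venular endothelial cells co-cultured with macrophages; MCP-1 measured by ELISA 24 hours post-dose and fitted against DMSO. Cytotoxicity monitored by SRB total-protein staining in parallel cultures.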

Read-out in assay [6]: Interleukin-8 (IL8), CXCL8 (gene 3576)
In words: BSK_KF3CT_IL8: BioMAP Diversity Plus: KF3CT Assay for Interleukin-8 (IL8) Biomarker Activity (AID 2284254). The note with it: primary human keratinocytes with fibroblasts. Put shortly: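 IL-8 read-out: ELISA, 24 h post-dose, human skin primary co-culture (keratinocytes + foreskin fibroblasts). DMSO = baseline; positive-direction fit.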

Read-out in assay [7]: Macrophage Inflammatory Protein-1 Alpha (MIP1a), CCL3 (gene 6348)
The experiment in a line: BSK_IMphg_MIP1a: BioMAP Diversity Plus: IMphg Assay for Macrophage Inflammatory Protein-1 Alpha (MIP1a) Biomarker Activity (AID 2284255). The note with it: primary human endothelial cells with macrophages. A digest of the protocol: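 Co-culture of human venular endothelial cells and macrophages exposed to compounds for 24 h; MIP-1a measured by ELISA relative to DMSO. Cytotoxicity assessed in parallel cultures by sulforhodamine B total-protein staining at 560 nm.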

Read-out in assay [8]: Plasminogen activator inhibitor-1 (PAI1), SERPINE1 (gene 5054)
In words: BSK_MyoF_PAI1: BioMAP Diversity Plus: MyoF Assay for Plasminogen activator inhibitor-1 (PAI1) Biomarker Activity (AID 2284256).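 For outcome: PAI-1 protein level measured by ELISA in fibroblast cultures; PAI-1 read 24 h after compound addition.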 Particulars: primary human lung fibroblasts. A digest of the protocol: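 MyoF lung fibroblasts, human primary; compound 24 h; PAI-1 ELISA; positive-direction fit vs DMSO baseline; parallel SRB total-protein staining for cytotoxicity.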

Read-out in assay [9]: CD69, CD69 (gene 969)
The experiment in a line: BSK_IMphg_CD69: BioMAP Diversity Plus: IMphg Assay for CD69 Biomarker Activity (AID 2284257). The note with it: primary human endothelial cells with macrophages. A digest of the protocol: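 Human venular endothelial cells co-cultured with macrophages; CD69 quantified by ELISA 24 h after compound addition. Activity fitted in the positive direction relative to DMSO baseline; cytotoxicity tracked in parallel cultures via SRB total-protein staining.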

Read-out in assay [10]: Eotaxin 3, CCL26 (gene 10344)
The experiment in a line: BSK_BF4T_Eotaxin3: BioMAP Diversity Plus: BF4T Assay for Eotaxin 3 Biomarker Activity (AID 2284258). The note with it: primary human bronchial epithelial cells with fibroblasts. A digest of the protocol:
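Co-culture of human bronchial epithelial cells and dermal fibroblasts, exposed to chemicals for 24 h versus DMSO. Eotaxin-3 quantified by ELISA; cytotoxicity checked in parallel cultures by sulforhodamine B total-protein staining.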

Read-out in assay [11]: Monocyte Chemoattractant Protein-1 (MCP1), CCL2 (gene 6347)
In words: BSK_BF4T_MCP1: BioMAP Diversity Plus: BF4T Assay for Monocyte Chemoattractant Protein-1 (MCP1) Biomarker Activity (AID 2284259). Particulars: primary human bronchial epithelial cells with fibroblasts. Put shortly:
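Co-culture of bronchial epithelial cells and dermal fibroblasts dosed with chemical; MCP-1 measured by ELISA 24 h later. Activity fitted in positive direction versus DMSO; cytotoxicity checked by SRB staining in parallel cultures.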

Read-out in assay [12]: Intercellular Adhesion Molecule 1 (ICAM1), ICAM1 (gene 3383)
In words: BSK_BF4T_ICAM1: BioMAP Diversity Plus: BF4T Assay for Intercellular Adhesion Molecule 1 (ICAM1) Biomarker Activity (AID 2284260). The note with it: primary human bronchial epithelial cells with fibroblasts. A digest of the protocol:
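Co-culture of human bronchial epithelial cells and dermal fibroblasts exposed 24 h to chemical; cell-surface ICAM-1 quantified by ELISA. Parallel SRB total-protein staining assessed cytotoxicity; activity fitted relative to DMSO.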

Read-out in assay [13]: Interleukin-8 (IL8), CXCL8 (gene 3576)
In words: BSK_MyoF_IL8: BioMAP Diversity Plus: MyoF Assay for Interleukin-8 (IL8) Biomarker Activity (AID 2284261). Particulars: primary human lung fibroblasts. Put shortly:
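Lung fibroblasts (human primary) → chemical exposure → 24 h → IL-8 measured by ELISA. Signal increase scored versus DMSO control.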

Read-out in assay [14]: CD90, THY1 (gene 7070)
In words: BSK_BF4T_CD90: BioMAP Diversity Plus: BF4T Assay for CD90 Biomarker Activity (AID 2284262). Particulars: primary human bronchial epithelial cells with fibroblasts. A digest of the protocol: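 Co-culture of human bronchial epithelial cells and dermal fibroblasts, 24 h compound exposure. Cell-surface CD90 measured by ELISA relative to DMSO; parallel SRB total-protein staining for cytotoxicity.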

Read-out in assay [15]: Interleukin-8 (IL8), CXCL8 (gene 3576)
In words: BSK_BF4T_IL8: BioMAP Diversity Plus: BF4T Assay for Interleukin-8 (IL8) Biomarker Activity (AID 2284263). The note with it: primary human bronchial epithelial cells with fibroblasts. Put shortly:
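Human bronchial epithelial cells with dermal fibroblasts co-culture; IL-8 measured by ELISA 24 hours after dosing, fitted vs DMSO. Cytotoxicity tracked in parallel cultures by SRB total-protein staining.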

Read-out in assay [16]: Interleukin-1 alpha (IL1a), IL1A (gene 3552)
In words: BSK_BF4T_IL1a: BioMAP Diversity Plus: BF4T Assay for Interleukin-1 alpha (IL1a) Biomarker Activity (AID 2284264). The note with it: primary human bronchial epithelial cells with fibroblasts. A digest of the protocol:
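Human bronchial epithelial cells co-cultured with dermal fibroblasts, dosed and read at 24 h. Secreted/surface IL-1α quantified by ELISA; gain-of-signal fitted relative to DMSO baseline. Parallel SRB total-protein staining tracked cytotoxicity.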

Read-out in assay [17]: Decorin, DCN (gene 1634)
In words: BSK_MyoF_Decorin: BioMAP Diversity Plus: MyoF Assay for Decorin Biomarker Activity (AID 2284265). Particulars: primary human lung fibroblasts. Put shortly: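 ELISA readout of decorin, 24 h post-dosing; primary human lung fibroblast (MyoF) culture; gain-of-signal fit vs DMSO baseline.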

Read-out in assay [18]: KRT18 (gene 3875)
The experiment in a line: BSK_BF4T_Keratin818: BioMAP Diversity Plus: BF4T Assay for Keratin 818 Biomarker Activity (AID 2284266). Particulars: primary human bronchial epithelial cells with fibroblasts. Put shortly: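 Co-culture of human bronchial epithelial cells and dermal fibroblasts, chemical exposure 24 h. Keratin 8/18 measured by ELISA; positive-direction fit vs DMSO. SRB total protein run in parallel cultures for cytotoxicity.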

Assay [19] in a line: BSK_MyoF_SRB: Viability Assessment in the BioMAP Diversity Plus: MyoF Assay (AID 2284267).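 Note: total protein by SRB absorbance in parallel cultures as cytotoxicity measure.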 Particulars: primary human lung fibroblasts. Put shortly: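 Read-out is SRB absorbance at 560 nm, reflecting total protein in parallel lung fibroblast cultures harvested 24 h after compound addition. Cells were TCA-fixed (10%) and stained with 0.1% SRB; activity is referenced to DMSO.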

Read-out in assay [20]: Matrix Metallopeptidase 1 (MMP1), MMP1 (gene 4312)
In words: BSK_MyoF_MMP1: BioMAP Diversity Plus: MyoF Assay for Matrix Metallopeptidase 1 (MMP1) Biomarker Activity (AID 2284268). Particulars: primary human lung fibroblasts. Put shortly:
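Cells: human lung fibroblasts. Exposure: 24 h chemical dosing. Detection: ELISA for MMP1. Analysis: upward fitting against DMSO negative control.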

The record followed here is PubChem BioAssay (EPA / NIEHS).

Usually AC50 stands for the concentration at which the activity in the assay is half-maximal.

Values joined by “and” are separate entries in the source; they are usually repeats but may differ in a detail not shown here. Identical values can stand only once. Where a structure was tested more than once in an assay, its records may differ in their call. Active and inactive are the calls of the source. Rule for the calls: active = hit-call score of the fitted dose curve at least 0.9, where 1 is the maximum; inactive = score below 0.9.

For `O=C(O)C(F)(F)C(F)(F)C(F)(F)C(F)(F)C(F)(F)C(F)(F)C(F)(F)C(F)(F)C(F)(F)F`, the AC50 in [1] is 11.8 µM (active) and 14.2 µM (active); in assay [3] it was 19 µM (active) and 22 µM (active); in assay [4], 41.7 µM (active) and 33.4 µM (active); in [5], 46.9 µM (active) and 53.7 µM (active); in assay [6], 44.9 µM (active); in assay [7], 47 µM (active) and 33.7 µM (active). The AC50 was 46.7 µM (active) and 54.8 µM (active) in assay [8]; 45.3 µM (active) and 42 µM (active) in assay [9]; 9.59 µM (active) and 12.1 µM (active) in assay [10]; 9.32 µM (active) and 8.22 µM (active) in assay [11]; 11.6 µM (active) and 14.5 µM (active) in [12]; 54.6 µM (active) in assay [13]. Moreover, the AC50 in [14] was 19 µM (active) and 19.4 µM (active); in assay [16], 14.3 µM (active) and 48 µM (active); in [17], 23.6 µM (active) and 22.3 µM (active); in assay [18], 15 µM (active); in assay [19], 50 µM (active) and 38.9 µM (active); in assay [20], 45 µM (active). Further, the outcome in assay [2], in assay [6], in assay [13], in assay [15], in [18] and in [20] was inactive.

Turning to `O=S(=O)(O)C(F)(F)C(F)(F)C(F)(F)C(F)(F)C(F)(F)C(F)(F)F`, the result in assay [1], in assay [2], in assay [3], in assay [4], in assay [5] and in [6] was inactive. Further, the result in [7], in [8], in assay [9], in assay [10], in [11] and in assay [12] was inactive. Further, the result in [13], in assay [14], in [15], in [16], in [17] and in [18] was inactive. The outcome in assay [19] and in assay [20] was inactive.

Consider `COc1ccc(O)c(C(C)(C)C)c1`, for which the result in assay [2], in assay [3], in assay [4] and in assay [6] was inactive.

In the case of `O=C(O)C(F)(F)C(F)(F)C(F)(F)C(F)(F)C(F)(F)C(F)(F)C(F)(F)C(F)(F)F`, the AC50 in [1] was 12.9 µM (active) and 11 µM (active); in assay [3], 47.9 µM (active) and 47.8 µM (active); in [4] it was 48.2 µM (active) and 41.7 µM (active); in assay [9], 49.9 µM (active) and 48.7 µM (active); in assay [10], 17 µM (active) and 15.5 µM (active); in assay [11], 21.7 µM (active) and 34.2 µM (active). The AC50 in assay [12] is 22.2 µM (active) and 38.1 µM (active); in assay [15], 48 µM (active) and 48.7 µM (active); in assay [16], 48.7 µM (active) and 52.5 µM (active); in assay [18], 51.6 µM (active) and 55.1 µM (active). The result in assay [2], in assay [5], in [6], in assay [7], in [8] and in assay [13] was inactive. Moreover, the outcome in assay [14], in assay [17], in [19] and in assay [20] was inactive.

In the case of `Oc1c(Cl)c(Cl)c(Cl)c(Cl)c1Cl`, the AC50 was 7.45 µM (active) in assay [8]; 0.595 µM (active) in assay [13]; 10.2 µM (active) in assay [17]; 6.05 µM (active) in assay [19]; 11.5 µM (active) in [20].
